ALR inh: inhibitors of human ALR sulfhydryl oxidase, primary screen, biochemical, H2O2 detection, HRP-luminol luminescence, single point; FAD-linked sulfhydryl oxidase ALR (Homo sapiens), P55789; purified ALR, DTT oxidation; inhibition, % (test concentration not listed); 290,000 compounds, 3.8% hits;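 active means mean replicate inhibition above about 79%, with every replicate also reaching it, limit read from the data; inconclusive means only one of the two criteria met; inactive means mean below limit and not every replicate reaching it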
Target sequence (P55789 whole entry, looked up): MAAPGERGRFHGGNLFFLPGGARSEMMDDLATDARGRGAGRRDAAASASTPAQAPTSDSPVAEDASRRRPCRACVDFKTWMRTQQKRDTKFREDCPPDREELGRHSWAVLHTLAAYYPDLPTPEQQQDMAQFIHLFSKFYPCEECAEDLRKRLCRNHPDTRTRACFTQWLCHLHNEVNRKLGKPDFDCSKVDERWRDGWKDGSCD
Rce1 inh: yeast Rce1p protease inhibitors, primary screen, biochemical, fluorescence, cell-free homogeneous; yeast membranes, quenched prenylated peptide cleavage fluorescence; calls only; 290,000 compounds, 0.27% hits;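 active means fall in fluorescence gain of 50% or more versus controls, with final raw signal at or below 3038400; inconclusive means same 50% fall but final raw signal above 3038400; inactive means fall in fluorescence gain under 50%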;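 further: plate controls were neutral control wells for no effect and wells lacking membranes for full effect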
Target sequence (Q03530 whole entry, looked up): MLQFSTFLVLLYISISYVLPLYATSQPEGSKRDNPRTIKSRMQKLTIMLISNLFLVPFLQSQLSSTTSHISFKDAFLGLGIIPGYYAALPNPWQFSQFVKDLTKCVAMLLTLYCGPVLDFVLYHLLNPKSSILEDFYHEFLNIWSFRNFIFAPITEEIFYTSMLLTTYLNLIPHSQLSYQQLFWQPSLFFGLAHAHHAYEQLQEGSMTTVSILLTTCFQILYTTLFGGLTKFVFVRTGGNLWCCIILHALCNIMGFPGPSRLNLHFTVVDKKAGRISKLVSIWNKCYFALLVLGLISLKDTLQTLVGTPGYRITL
Efflux pump inh: inhibitors of Candida efflux pumps in yeast, primary screen, S. cerevisiae, Nile Red, multiplex; inhibition, % at 10 µM; S. cerevisiae Candida pump triplex; 330,000 compounds, 0.44% hits;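 active means plate passing quality check with inhibition over a set limit, or well fluorescence over plate mean plus 4 SD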;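 further: Nile Red retained in pooled yeast measured as flow cytometry median fluorescence; 0% = buffer negative control and 100% = Enniatin B positive control; higher means more Nile Red kept so more efflux inhibition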
GRK2 aptamer HTS: compounds blocking aptamer binding on GRK2 – biochemical, human GRK2, bead flow cytometry, HTS, primary screen | FAM-aptamer displacement from GRK2 | inhibition of aptamer binding, % at 10 µM | 330,000 compounds, 0.59% hits | AID 488847, 2010;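 active means inhibition of aptamer binding above 40%, roughly 3 SD of noise, on plates passing a quality check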;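 further: median bead fluorescence of bound FAM aptamer so fluorescent compounds give negative values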
HDAC3 inhib: HDAC3 deacetylase inhibitors, primary screen, biochemical, fluorescence, cell-free homogeneous. recombinant HDAC3, fluorogenic peptide/trypsin coupled. inhibition, % at 8.3 µM. 320,000 compounds, 0.15% hits. AID 2718, 2010; in the data active means inhibition above about 26%, passing the limit was not always enough; inconclusive means no clear call, values can overlap the other calls
Rtt109 Vps75: inhibitors of C. albicans Rtt109/Vps75 HAT, primary screen, biochemical, ThioGlo CoA-SH fluorescence, plate reader | 330,000 compounds, 0.16% hits | inhibition, % at 34.9 µM | purified Rtt109/Vps75, 4 h;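 active means inhibition of at least 50% in every replicate; inconclusive means best replicate reaches 50% inhibition but some replicates fall short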
The depositor's hits bear a star; i = inactive; u = inconclusive; x = no result given; + = active, no number. This is a sample that favours compounds with a hit; in the whole collection about 4.5% have one here.

SMILES | ALR inh | Rce1 inh | Efflux pump inh | GRK2 aptamer HTS | HDAC3 inhib | Rtt109 Vps75
COc1cc2sc(-c3ccccc3OC)c(-c3ccc(OCCN4CCCCC4)cc3)c2cc1OC | -9 | x | 0 | 0 | 12 | 8
Cc1ccc(N2C(=O)CSC2c2cccnc2)c(Cl)c1 (stereo not drawn) | x | i | 0 | 0 | -1 | -7
Cc1ccc(-c2nc(CS(=O)(=O)CC(=O)NC3CCCCCC3)c(C)o2)cc1 | -1 | i | 0 | 0 | 2 | -10
Cc1ccc(C2=CSC3=NCCN23)c(C)c1 | -7 | i | 0 | 0 | 1 | 16
C[C@@H]1O[C@@H](O[C@@H]2C(=O)c3c(O)cc(O)cc3O[C@H]2c2ccc(O)c(O)c2)[C@H](O)[C@H](O)[C@H]1O | 99* | x | 0 | 3 | -1 | 7
CN(CC(=O)O)S(=O)(=O)c1cccs1 | 2 | i | 0 | 4 | -1 | 0
O=C(c1ccccc1Nc1ccc(SC(F)F)cc1)N1CCCCC1 | x | i | 0 | 3 | -6 | 0
COc1ccc(CN(C)C(=O)Cn2cc(C)c(=O)[nH]c2=O)cc1OC | x | x | x | x | x | -11
O=C(NNc1ccc([N+](=O)[O-])cc1)C1CC2CCCC(C1)C2=O (stereo not drawn) | 86* | i | 0 | 1 | -5 | 0
C=CC[n+]1ccn(-c2nc3ccccc3nc2[N-]S(=O)(=O)c2cccs2)c1 | 95* | i | 0 | 4 | -11 | -60
CCCN(CC(=O)Nc1ccccc1C)C(=O)c1ccc(C2SCCS2)cc1 | -10 | x | 0 | 0 | 80* | -4
O=C(CSc1nc2c(c(=O)n1-c1ccc(Cl)cc1)SCC2)Nc1nccs1 | -27 | x | 0 | 2 | 14 | -7
Nc1ncc2c(n1)-c1ccccc1CC2 | -19 | i | 0 | 1 | -25 | 10
Nn1c(SCC(=O)Nc2ccc(N3CCOCC3)cc2)nnc1C1CC1 | 99* | x | 0 | 0 | -12 | -3
CC(=O)N1c2ccccc2Sc2ccccc21 | -3 | i | 0 | 0 | 3 | 4
Cc1ccc(C(=O)N2CCN(c3ccccc3Cl)CC2)cc1[N+](=O)[O-] | -9 | i | 0 | 0 | 9 | -2
C=CCc1cccc(CNc2nc3ccccc3n2CCN2CCOCC2)c1O | 15 | i | 0 | 1 | -6 | -13
CCCc1nnc(SCC(=O)Nc2ccc(OC)cc2)o1 | -13 | i | 0 | 0 | -8 | -6
O=[N+]([O-])c1ccc(Cn2cc(-c3cccc(C(F)(F)F)c3)nn2)cc1 | -9 | i | 0 | 0 | 3 | 5
Cc1ccc2c(c1)c1c(n2CC(O)CN2CCCCC2C)CCCC1 (stereo not drawn) | 95* | i | 0 | 0 | -2 | 1
O=C1CSC(=Nc2ccc(O)cc2)N1c1ccc(O)cc1 | 99* | i | 0 | 0 | -4 | -10
COc1ccc(-c2cn[nH]c2N)c(OC)c1 | 99* | i | 0 | 2 | 9 | 0
O=C(N/N=C/c1cccc(O)c1)c1csc2ccccc12 | 33 | i | 0 | 0 | 2 | 3
CC1=NN(c2ccc(C)cc2)C(=O)/C1=C\C=C\c1ccccc1 | -4 | i | 0 | 2 | 4 | -1
COc1cccc(-c2nc(CS(=O)CC(=O)NCc3ccccc3Cl)c(C)o2)c1 (stereo not drawn) | 99* | i | 0 | 1 | 3 | -4
SMILES | ALR inh | Rce1 inh | Efflux pump inh | GRK2 aptamer HTS | HDAC3 inhib | Rtt109 Vps75
O=c1ccc2c([nH]1)CCCCCCCCCC2 | -3 | i | 1 | 2 | -8 | 7
O=C(CSC1=NC(=O)C(Cc2ccccc2)C(=O)N1)Nc1ncccn1 (stereo not drawn) | x | i | x | x | x | x
O=C(O)c1ccccc1SC1CC(=O)N(c2cccc3ccccc23)C1=O (stereo not drawn) | x | x | x | x | x | 31
O=C(NCCN1CCN(c2ccccc2)CC1)Nc1ccc(Cl)cc1 | 67 | i | 0 | 0 | -4 | 1
Cc1ccc(S(=O)(=O)N2CCN(C(=O)C3CCN(c4ncnc5sc(C)c(C)c45)CC3)CC2)c(C)c1 | x | x | x | x | x | 6
COc1ccc(-n2c(SCC(=O)Nc3ccccc3OC)nc(O)cc2=O)cc1 | 29 | i | 0 | 0 | 1 | 17
S=c1[nH]ncn1/N=C/c1ccccn1 | 92* | i | 0 | 0 | 15 | x
CC(C)NC(=O)c1ccc2c(c1)N(Cc1ccccc1)C(=O)C(C)(C)O2 | -6 | i | 0 | 1 | -1 | 11
CCOc1cc(/C=N/Nc2nc(Nc3ccccc3)nc(N3CCCCC3)n2)ccc1OCC(=O)O | 97* | i | 0 | 2 | 6 | x
CCC(=O)N1CCN=C1SCc1ccccc1 | -8 | i | 0 | 1 | 2 | 6
Cc1[nH]c2ccccc2c1/C=N/NC(=S)NC(C)C | 99* | i | 0 | 13 | 16 | 14
O=C(O)CCCCCNc1nc(=S)[nH]c2ccccc12 | 82* | i | 0 | 0 | 4 | -4
CN(c1ccccc1C(=O)N1CCN(c2ccccc2)CC1)S(C)(=O)=O | 87* | x | 0 | 0 | -2 | -6
COc1cc(NC(=O)C(Cc2ccccc2)n2cccc2)cc(OC)c1 (stereo not drawn) | 0 | i | 0 | 2 | -6 | 52*
Cc1ccnn1-c1ccc(C(=O)N2CCCN(S(=O)(=O)c3ccc(F)cc3)CC2)cc1 | x | x | 0 | 0 | 2 | 2
CN(NC1CC(=O)N(c2ccccc2)C1=O)c1ccccc1 (stereo not drawn) | 97* | x | 0 | 0 | 1 | -4
c1cc2cn[nH]c2cc1NC1CCCCCC1 | 99* | i | 0 | 1 | -8 | 6
COc1ccc(C2C(C#N)=C(N)Oc3cc(N)ccc32)cc1 (stereo not drawn) | 95* | i | 0 | 4 | -4 | 1
COc1ccccc1CNc1nc2ccccc2n1CCN1CCCCC1 | 98* | x | 0 | 0 | 5 | x
